Test in all cases: NCI-60 one-dose screen, 48 h (100 = growth as untreated, 0 = no growth, -100 = all killed)
Settings in all cases: 10 µM

For assay [1], the system named is SR leukemia.
The subject of assay [2] is RPMI-8226 leukemia.
Assay [3] relates to OVCAR-8 ovarian.
In assay [4] the test system is OVCAR-5 ovarian.
Assay [5] concerns OVCAR-4 ovarian.
Assay [6] has as its system SK-OV-3 ovarian.
Assay [7] relates to IGROV1 ovarian.
The test system of assay [8] is OVCAR-3 ovarian.
Assay [9] deals with HS 578T breast.
In assay [10] the test system is NCI/ADR-RES ovarian.

This is part of a sample that, as a whole, favours compounds with a hit. Of some 83,000 tested, about 20% had one in any assay.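 Assay: single dose, 48 h. Readout: percent growth (0 = no net growth; negative = cell death). Active: <10.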 Unmarked numbers belong to inactive results. Activity calls are given as the source filed them.

Regarding `Cc1ccc(-n2c(-c3cc4c([nH]c5ccccc54)c(-c4cccc(O)c4)n3)n[nH]c2=S)cc1`, the growth in assay [1] is -21.8% (active); in assay [2], -14.1% (active); in [3], 0.787% (active); in [4], 50.1%; in [5] it was 26.4%; in assay [6], -14.5% (active). The growth was -3.48% (active) in [7], -36.1% (active) in assay [8], 23.4% in assay [9] and 61.7% in [10].
With `CCCCn1c(=O)[nH]c(N)c(C(c2ccc(Cl)cc2)c2c(N)[nH]c(=O)n(CCCC)c2=O)c1=O`, the growth in assay [1] is 24.2%; in [2], 25.5%; in assay [3] it was 46.7%; in [4], 87.8%; in [5], 42.7%; in assay [6], 56.5%. Moreover, the growth in [7] is 46%; in assay [8] it was 27.2%; in [9], 50.6%; in [10], 103%.
For `COc1cc(-c2c(C#N)c(N)n3c(nc4ccccc43)c2C#N)cc(Br)c1OC`, the growth is -1.43% (active) in [1]; 35.8% in assay [2]; 36.4% in [3]; 68.9% in [4]; -2.8% (active) in assay [5]; 49.3% in assay [6]. Moreover, the growth is 83.5% in [7], -36.6% (active) in assay [8], 19.7% in assay [9] and 78.1% in assay [10].
For the molecule `COc1cc(CSc2nc3ccc(Cl)cc3c(=O)n2-c2ccccc2)cc(OC)c1OC`, the growth in assay [1] was 45.6%; in assay [2], 105%; in [3], 84.3%; in assay [4], 84.7%; in assay [5], 81.7%; in assay [6], 94.4%. Further, the growth was 72.5% in assay [7], 77.8% in assay [8], 90.3% in assay [9] and 75.5% in [10].
For the molecule `O=C1/C(=C/c2cccs2)CCC/C1=C\c1cccs1`, the growth is 78.1% in assay [1]; 57.5% in assay [2]; 93.2% in assay [3]; 79.5% in [4]; 77.9% in [5]; 101% in assay [6]. Further, the growth was 98.8% in assay [7], 107% in assay [8], 95.7% in assay [9] and 88.7% in [10].
In the case of `COC(=O)C1(C(=O)OC)C2C(=O)C3C(C21)C3(C(=O)OC(C)(C)C)C(=O)OC(C)(C)C` (stereo not given), the growth in [1] is 113%; in assay [2] it was 93.8%; in assay [3] it was 104%; in assay [4], 102%; in assay [5] it was 101%; in [6] it was 121%. The growth in assay [7] is 109%; in [8], 114%; in assay [9], 97.9%; in assay [10], 104%.
Turning to `C=CCn1c(C)nc2cc(Nc3nc(Nc4ccc5nc(C)n(CC=C)c5c4)c4ccccc4n3)ccc21`, the growth is -44.2% (active) in assay [1]; -24% (active) in assay [2]; -40.9% (active) in assay [3]; -92.5% (active) in assay [4]; -100% (active) in assay [5]; -95.7% (active) in assay [6]. Further, the growth in assay [7] is -93.8% (active); in assay [8], -99.8% (active); in assay [9], -48.1% (active); in [10], -23.7% (active).
Take `COCCNCC(O)Cn1c2ccc(Cl)cc2c2cc(Cl)ccc21` (stereo not given): the growth in assay [1] is -19.9% (active); in assay [2], -36.9% (active); in assay [3], -69.9% (active); in [4], -79.1% (active); in [5], -97.3% (active); in [6], 52.7%. The growth in [7] is -38% (active); in assay [8], -46.3% (active); in assay [9] it was -12.3% (active); in assay [10], -6.15% (active).
With `CN(C)c1ccc2cc(-c3cc4c(oc3=O)-c3ccccc3OC4O)c(=O)oc2c1` (stereo not given), the growth in assay [1] is -12.7% (active); in [2] it was -9.42% (active); in assay [3] it was 13.6%; in assay [4], -9.51% (active); in assay [5], 26%; in [6], 28.8%. Further, the growth in assay [7] was -28.7% (active); in assay [8], -30% (active); in assay [9] it was -7.78% (active); in assay [10], 0.415% (active).
Turning to `COc1cc(Nc2ccnc(N3CCN(c4ccnc5cc(Cl)ccc45)CC3)n2)cc(OC)c1`, the growth in [1] is -17% (active); in assay [2], -27.6% (active); in assay [3] it was 1.09% (active); in assay [4], 30.8%; in assay [5] it was 30.4%; in assay [6], 6.6% (active). Further, the growth was 3.24% (active) in assay [7], 15% in assay [8], 24.6% in [9] and 7.19% (active) in assay [10].
As to `COc1cccc2c1O/C(=C\c1ncc([N+](=O)[O-])n1C)C2=O`, the growth in [1] is 6.35% (active); in assay [2], -8.69% (active); in [3] it was -23.3% (active); in [4] it was -9.04% (active); in [5], 7.16% (active); in assay [6], -16.6% (active). Further, the growth in [7] was -17.7% (active); in assay [8] it was -3.72% (active); in [9] it was -24.3% (active); in [10], -3.54% (active).
On to `O=C(COCc1c(-c2ccccc2)no[n+]1[O-])Nc1nc(-c2ccc(Cl)cc2)cs1`, for which the growth is 98.2% in assay [1]; 109% in assay [2]; 101% in [3]; 109% in assay [4]; 111% in [5]; 95.1% in [6]. Moreover, the growth in [7] is 112%; in assay [8], 102%; in assay [9], 99.6%; in assay [10] it was 101%.
For the molecule `COc1ccc(C(C)=O)cc1N1C(=O)C2C(C1=O)C1(c3ccccc3)C(=O)C2(c2ccccc2)C(c2ccc(C)cc2)=C1c1ccc(C)cc1` (stereo not given), the growth was 8.77% (active) in assay [1]; 17.2% in assay [2]; 14.5% in assay [3]; 55.7% in [4]; 26.2% in [5]; 32.2% in [6]. For the same molecule, the growth was 9.07% (active) in assay [7], 21.4% in assay [8], 80.7% in [9] and 12.7% in assay [10].
Turning to `CC1(C)CNC(=O)N1`, the growth was 95.2% in [1]; 95.8% in assay [2]; 99.8% in assay [3]; 108% in assay [4]; 99.7% in assay [5]; 95.6% in [6]. The growth in [7] was 99.9%; in assay [8] it was 108%; in assay [9], 98.8%; in [10], 109%.
Turning to `CC(=O)[C@H]1CC[C@H]2[C@@H]3CC[C@@H]4CC=C(C=O)C[C@]4(C)[C@H]3CC[C@]12C`, the growth in assay [1] was 73.5%; in [2], 58.1%; in assay [3], 97.8%; in assay [4], 96.9%; in assay [5] it was 99%; in assay [6], 95.8%. The growth in [7] is 89.4%; in assay [8], 107%; in [9], 106%; in [10], 87.5%.
For the molecule `CC(C)C(C)C(N)C(=O)O` (stereo not given), the growth in assay [1] is 93.7%; in assay [2] it was 99.6%; in [3], 105%; in [4], 114%; in assay [5] it was 115%; in assay [6] it was 96%. The growth in [7] is 101%; in [8], 111%; in assay [9], 117%; in [10] it was 107%.
For the molecule `CC(C)OP(=O)(O)c1ncc(-c2ccc(C(F)(F)F)cc2)c(NC2CCCCCC2)n1`, the growth in assay [1] is 86.3%; in [2], 8.81% (active); in assay [3] it was 52.3%; in [4] it was 84.6%; in [5], 52%; in [6] it was 85.2%. In addition, the growth in assay [7] is 62.4%; in [8], 12.1%; in assay [9], 81.7%; in [10] it was 97.5%.
Regarding `CCCCCCOc1ccc(/C=C/C(=O)c2ccc(B(O)O)cc2)cc1`, the growth in assay [1] was 48.4%; in assay [2], 46.2%; in assay [3] it was 81.2%; in assay [4] it was 77.3%; in assay [5], 64.6%; in [6], 87.3%. The growth in assay [7] is 64.7%; in [8] it was 97.1%; in assay [9], 60.3%; in assay [10], 77.4%.
With `O=C(O)CCCCSCCCCC(=O)O`, the growth in [1] is 87.6%; in assay [2], 97.9%; in assay [3], 106%; in assay [4], 122%; in assay [5] it was 113%; in assay [6], 98.7%. Besides, the growth was 97.9% in assay [7], 109% in assay [8], 104% in assay [9] and 109% in assay [10].
For `CNC(=O)c1cc(Oc2ccc(NC(=O)Nc3ccc(Cl)c(OC(C)C)c3)c(F)c2)ccn1`, the growth in assay [1] is 40.8%; in [2], 26.8%; in assay [3], 53.9%; in assay [4], 85.3%; in [5], 24.1%; in assay [6] it was 82.8%. Also, the growth in [7] is 60.8%; in [8], 58.3%; in assay [9], 64.6%; in [10] it was 56%.
In the case of `COc1ccc2c(c1)/C(=C/c1cc(OC)c(OC)c(OC)c1)C(=O)N2C`, the growth in [1] is 17%; in assay [2], -25.2% (active); in assay [3] it was 28.8%; in [4], 66.4%; in [5], 47.3%; in assay [6] it was 19.3%. Besides, the growth is 0.661% (active) in assay [7], -72% (active) in assay [8], -12.4% (active) in [9] and 2.46% (active) in assay [10].
`Cc1ccc(NC(=O)/C=N/O)cc1C`: the growth was 87% in assay [1]; 96.6% in assay [2]; 98.6% in assay [3]; 96.9% in assay [4]; 85.2% in [5]; 81.3% in assay [6]. For the same molecule, the growth is 117% in [7], 87% in assay [8], 95.7% in [9] and 112% in [10].
For the molecule `Cc1nc2sccn2c1-c1csc(Nc2cccc(Cl)c2C)n1`, the growth is 17.7% in assay [1]; 45% in assay [2]; 65.6% in assay [3]; 77.9% in [4]; 45.7% in assay [5]; 79.1% in [6]. For the same molecule, the growth in assay [7] is 62%; in assay [8], 64.3%; in assay [9] it was 53.1%; in assay [10], 41.6%.
As for `CN1/C(=C\C(I)C(I)C2=[N+](C)c3ccccc3C2(C)C)C(C)(C)c2ccccc21` (stereo not given), the growth in [1] is 8.27% (active); in assay [2], -10.4% (active); in [3] it was 7.15% (active); in assay [4], 24.9%; in assay [5], 21.6%; in assay [6], -8.39% (active). For the same molecule, the growth in [7] is 25%; in assay [8] it was 13.3%; in [9] it was 42.8%; in [10], 73%.
Take `Cc1ccc([P+](Cc2ccccc2)(c2ccccc2)c2ccccc2)cc1`: the growth in assay [1] was -11.9% (active); in [2], -32.1% (active); in assay [3] it was 3.59% (active); in [4], 31.7%; in assay [5] it was 3.46% (active); in [6] it was 21.3%. Besides, the growth in assay [7] was 0.953% (active); in assay [8], 19.2%; in assay [9], 44.8%; in assay [10] it was 101%.

Source of the values: PubChem BioAssay (NCI).
